The supplement of paper PMC11001985

compound: C#CCNC(=O)CCSSCCC(=O)NCCc1ccc(C=O)c(C=O)c1; assay: lysine labeling ratio R10:1 (500 µM / 50 µM probe), SILAC-ABPP in living cells; higher = lower intrinsic lysine reactivity toward the probe, active = 2 or less; details: HeLa; probe concentrations 500 vs 50 µM
Outline: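 Measurements came from LC-MS/MS on a TIMS-TOF Pro of mixed SILAC light and heavy HeLa lysates after click to biotin-azide, trypsin digestion, neutravidin capture, DTT release and alkylation. Before lysis, the living cells sat in PBS at room temperature with 50 µM or 500 µM of an alkyne-tagged, disulfide-linked lysine probe, and labels were swapped forward and reverse. R per lysine is the median across both swap directions of the filtered median high-probe/low-probe MS1 peptide ratio. The cap is 20.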

UniProt P05783, sequence (P05783 whole entry): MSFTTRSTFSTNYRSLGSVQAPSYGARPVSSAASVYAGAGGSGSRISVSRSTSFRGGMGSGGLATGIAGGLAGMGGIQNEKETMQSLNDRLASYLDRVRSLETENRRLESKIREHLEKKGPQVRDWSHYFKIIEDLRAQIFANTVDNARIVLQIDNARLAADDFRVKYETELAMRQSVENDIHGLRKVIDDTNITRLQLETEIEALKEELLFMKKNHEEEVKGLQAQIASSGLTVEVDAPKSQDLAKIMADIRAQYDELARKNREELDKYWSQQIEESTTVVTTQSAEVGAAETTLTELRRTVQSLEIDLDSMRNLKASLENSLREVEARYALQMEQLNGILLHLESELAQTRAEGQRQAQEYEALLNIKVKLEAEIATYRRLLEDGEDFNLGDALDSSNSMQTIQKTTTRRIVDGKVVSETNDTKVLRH
UniProt Q9UIQ6, sequence (Q9UIQ6 whole entry): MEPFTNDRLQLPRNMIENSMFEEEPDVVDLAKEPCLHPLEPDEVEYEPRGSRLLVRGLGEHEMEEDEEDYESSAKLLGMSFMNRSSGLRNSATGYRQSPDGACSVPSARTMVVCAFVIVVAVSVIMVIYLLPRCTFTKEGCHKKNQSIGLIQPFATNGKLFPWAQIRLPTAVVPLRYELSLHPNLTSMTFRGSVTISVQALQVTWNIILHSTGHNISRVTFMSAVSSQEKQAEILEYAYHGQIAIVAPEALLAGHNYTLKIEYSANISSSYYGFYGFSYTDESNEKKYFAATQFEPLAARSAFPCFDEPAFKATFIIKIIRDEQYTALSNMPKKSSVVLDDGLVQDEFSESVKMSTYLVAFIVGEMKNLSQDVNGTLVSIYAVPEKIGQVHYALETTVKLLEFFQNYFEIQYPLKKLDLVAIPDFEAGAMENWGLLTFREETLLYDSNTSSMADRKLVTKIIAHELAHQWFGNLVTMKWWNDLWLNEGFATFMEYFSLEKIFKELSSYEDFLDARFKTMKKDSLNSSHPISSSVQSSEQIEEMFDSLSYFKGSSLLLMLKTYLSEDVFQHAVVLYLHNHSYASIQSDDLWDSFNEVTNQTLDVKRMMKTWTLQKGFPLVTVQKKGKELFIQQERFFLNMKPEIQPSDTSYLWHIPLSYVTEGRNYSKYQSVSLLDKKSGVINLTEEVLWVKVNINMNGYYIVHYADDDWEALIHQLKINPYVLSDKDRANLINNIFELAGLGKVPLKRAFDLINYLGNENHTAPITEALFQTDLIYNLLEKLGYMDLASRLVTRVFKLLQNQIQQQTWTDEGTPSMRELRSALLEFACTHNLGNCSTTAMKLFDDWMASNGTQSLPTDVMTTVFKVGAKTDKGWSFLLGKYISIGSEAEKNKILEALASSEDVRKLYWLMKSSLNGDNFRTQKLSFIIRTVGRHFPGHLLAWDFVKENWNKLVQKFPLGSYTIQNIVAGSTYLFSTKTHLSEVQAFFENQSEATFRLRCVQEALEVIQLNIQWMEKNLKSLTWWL
UniProt O00468, sequence (O00468 whole entry): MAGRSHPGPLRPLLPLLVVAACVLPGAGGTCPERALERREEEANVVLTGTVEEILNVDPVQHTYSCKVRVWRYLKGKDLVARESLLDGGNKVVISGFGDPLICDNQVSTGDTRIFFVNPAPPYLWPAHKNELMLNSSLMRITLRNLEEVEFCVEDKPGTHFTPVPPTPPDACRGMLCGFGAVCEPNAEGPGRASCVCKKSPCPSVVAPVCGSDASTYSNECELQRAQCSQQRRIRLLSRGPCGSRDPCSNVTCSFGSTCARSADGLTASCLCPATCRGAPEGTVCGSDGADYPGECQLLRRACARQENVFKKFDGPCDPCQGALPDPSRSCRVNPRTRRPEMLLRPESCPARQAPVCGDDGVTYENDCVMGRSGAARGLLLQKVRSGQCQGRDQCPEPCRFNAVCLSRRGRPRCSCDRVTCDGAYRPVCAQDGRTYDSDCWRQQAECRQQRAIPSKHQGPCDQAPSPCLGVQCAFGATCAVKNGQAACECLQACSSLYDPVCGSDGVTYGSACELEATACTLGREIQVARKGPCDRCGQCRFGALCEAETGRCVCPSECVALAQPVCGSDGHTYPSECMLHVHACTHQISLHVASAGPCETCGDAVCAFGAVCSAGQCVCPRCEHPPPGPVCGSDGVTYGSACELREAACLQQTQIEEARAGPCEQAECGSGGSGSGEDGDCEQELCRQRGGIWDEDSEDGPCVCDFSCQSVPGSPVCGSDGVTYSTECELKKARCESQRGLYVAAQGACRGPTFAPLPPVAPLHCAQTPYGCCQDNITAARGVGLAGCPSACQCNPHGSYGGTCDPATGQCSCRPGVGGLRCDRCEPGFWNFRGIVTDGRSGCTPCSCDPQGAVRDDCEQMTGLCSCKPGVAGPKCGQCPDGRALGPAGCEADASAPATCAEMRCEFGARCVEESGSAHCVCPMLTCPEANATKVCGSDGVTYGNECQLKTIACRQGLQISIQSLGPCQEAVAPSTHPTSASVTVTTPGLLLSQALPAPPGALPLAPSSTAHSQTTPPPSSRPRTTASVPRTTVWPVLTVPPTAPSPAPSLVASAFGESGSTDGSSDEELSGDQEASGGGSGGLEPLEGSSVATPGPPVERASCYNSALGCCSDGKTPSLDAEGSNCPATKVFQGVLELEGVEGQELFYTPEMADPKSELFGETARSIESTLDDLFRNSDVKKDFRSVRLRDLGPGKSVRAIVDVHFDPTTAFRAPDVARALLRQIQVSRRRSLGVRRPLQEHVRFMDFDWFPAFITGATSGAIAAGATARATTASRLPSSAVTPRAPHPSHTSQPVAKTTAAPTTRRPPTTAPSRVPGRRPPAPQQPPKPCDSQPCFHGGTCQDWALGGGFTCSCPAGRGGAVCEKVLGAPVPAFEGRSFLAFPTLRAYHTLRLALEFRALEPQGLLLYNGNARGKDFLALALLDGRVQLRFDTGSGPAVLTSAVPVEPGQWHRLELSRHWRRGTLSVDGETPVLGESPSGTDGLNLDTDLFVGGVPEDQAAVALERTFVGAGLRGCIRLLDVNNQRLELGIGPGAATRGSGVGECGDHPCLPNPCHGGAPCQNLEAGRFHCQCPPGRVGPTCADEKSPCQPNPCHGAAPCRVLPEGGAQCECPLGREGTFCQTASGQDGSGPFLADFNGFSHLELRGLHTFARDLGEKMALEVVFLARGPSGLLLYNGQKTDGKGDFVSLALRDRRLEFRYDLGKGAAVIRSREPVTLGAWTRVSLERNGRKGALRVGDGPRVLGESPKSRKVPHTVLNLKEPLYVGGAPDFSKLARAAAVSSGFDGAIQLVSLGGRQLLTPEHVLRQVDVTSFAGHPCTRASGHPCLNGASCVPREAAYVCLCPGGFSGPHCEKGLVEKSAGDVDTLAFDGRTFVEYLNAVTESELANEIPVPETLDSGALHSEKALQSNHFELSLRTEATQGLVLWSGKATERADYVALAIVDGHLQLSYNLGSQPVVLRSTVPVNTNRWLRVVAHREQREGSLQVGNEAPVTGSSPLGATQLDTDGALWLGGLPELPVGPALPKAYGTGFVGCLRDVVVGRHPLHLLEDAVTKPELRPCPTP
UniProt P41091, sequence (P41091 whole entry): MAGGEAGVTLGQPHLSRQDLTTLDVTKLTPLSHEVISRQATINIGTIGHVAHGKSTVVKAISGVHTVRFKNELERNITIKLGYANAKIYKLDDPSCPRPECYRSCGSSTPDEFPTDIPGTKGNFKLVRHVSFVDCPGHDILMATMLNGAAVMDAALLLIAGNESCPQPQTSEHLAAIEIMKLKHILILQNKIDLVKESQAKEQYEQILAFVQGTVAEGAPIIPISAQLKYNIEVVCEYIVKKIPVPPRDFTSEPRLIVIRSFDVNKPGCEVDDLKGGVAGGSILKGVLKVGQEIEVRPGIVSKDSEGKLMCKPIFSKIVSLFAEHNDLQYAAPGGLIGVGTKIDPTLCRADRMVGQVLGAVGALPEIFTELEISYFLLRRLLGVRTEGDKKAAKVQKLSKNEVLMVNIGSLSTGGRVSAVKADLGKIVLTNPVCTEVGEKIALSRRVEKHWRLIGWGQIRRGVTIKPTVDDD
UniProt Q99985, sequence (Q99985 whole entry): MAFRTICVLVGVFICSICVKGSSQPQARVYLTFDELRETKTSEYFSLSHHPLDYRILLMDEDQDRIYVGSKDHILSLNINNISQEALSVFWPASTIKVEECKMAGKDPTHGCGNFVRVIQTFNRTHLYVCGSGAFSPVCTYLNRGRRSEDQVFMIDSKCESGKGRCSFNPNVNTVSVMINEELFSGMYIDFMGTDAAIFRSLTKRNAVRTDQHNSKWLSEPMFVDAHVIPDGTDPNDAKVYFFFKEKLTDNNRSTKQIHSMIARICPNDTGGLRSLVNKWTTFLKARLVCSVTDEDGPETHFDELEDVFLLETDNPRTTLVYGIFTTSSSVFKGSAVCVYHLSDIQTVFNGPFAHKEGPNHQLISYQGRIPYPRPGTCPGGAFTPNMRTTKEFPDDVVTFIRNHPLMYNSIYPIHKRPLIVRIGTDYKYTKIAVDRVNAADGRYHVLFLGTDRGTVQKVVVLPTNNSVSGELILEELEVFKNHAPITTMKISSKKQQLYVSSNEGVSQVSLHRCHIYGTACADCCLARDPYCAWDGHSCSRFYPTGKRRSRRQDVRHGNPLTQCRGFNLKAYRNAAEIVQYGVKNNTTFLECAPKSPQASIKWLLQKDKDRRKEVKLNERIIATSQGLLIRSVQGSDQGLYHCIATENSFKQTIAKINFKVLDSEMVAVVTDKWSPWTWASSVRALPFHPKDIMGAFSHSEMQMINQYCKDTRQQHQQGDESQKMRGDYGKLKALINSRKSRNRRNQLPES
UniProt P61604, sequence (P61604 whole entry): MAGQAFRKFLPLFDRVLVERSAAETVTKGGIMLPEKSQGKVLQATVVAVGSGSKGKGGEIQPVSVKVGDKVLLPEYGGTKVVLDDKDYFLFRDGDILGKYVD
UniProt O15258, sequence (O15258 whole entry): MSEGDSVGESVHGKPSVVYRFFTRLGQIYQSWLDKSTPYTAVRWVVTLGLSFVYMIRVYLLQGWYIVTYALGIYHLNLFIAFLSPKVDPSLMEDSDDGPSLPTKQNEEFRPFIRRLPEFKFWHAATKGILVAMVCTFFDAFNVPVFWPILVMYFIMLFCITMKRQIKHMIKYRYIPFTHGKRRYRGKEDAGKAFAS

Row | Target | lysine labeling ratio R10:1
1 | UniProt P16144 (lysine site: K392) | 0.94 (active)
2 | KTN1 (lysine site: K559) (UniProt Q86UP2) | 1.4 (active)
3 | FSCN1 (lysine site: K399) (UniProt Q16658) | 3.81 (inactive)
4 | RPL5 (lysine site: K242) (UniProt P46777) | 5.69 (inactive)
5 | KRT18 (lysine site: K167) (UniProt P05783) | 10.7 (inactive)
6 | HSD17B12 (lysine site: K261) (UniProt Q53GQ0) | 1.88 (active)
7 | FLNB (lysine site: K1425) (UniProt O75369) | 3.67 (inactive)
8 | EDIL3 (lysine site: K106) (UniProt O43854) | 2.57 (inactive)
9 | UniProt P62899 (lysine site: K75) | 2.92 (inactive)
10 | AGRN (lysine site: K1368) (UniProt O00468) | 1.88 (active)
11 | UniProt Q15149 (lysine site: K4140) | 3.87 (inactive)
12 | HSPE1 (lysine site: K8) (UniProt P61604) | 4.22 (inactive)
13 | UniProt Q16363 (lysine site: K1068) | 2.52 (inactive)
14 | EIF2S3 (lysine site: K70) (UniProt P41091) | 3.79 (inactive)
15 | DISP1 (lysine site: K369) (UniProt Q96F81) | 1.37 (active)
16 | RAB13 (lysine site: K58) (UniProt P51153) | 13.2 (inactive)
17 | RER1 (lysine site: K181) (UniProt O15258) | 7.46 (inactive)
18 | FAT1 (lysine site: K101) (UniProt Q14517) | 2.6 (inactive)
19 | NOTCH2 (lysine site: K1350) (UniProt Q04721) | 2.12 (inactive)
20 | PLXND1 (lysine site: K1182) (UniProt Q9Y4D7) | 0.824 (active)

Row | Target | lysine labeling ratio R10:1
21 | CCT6A (lysine site: K388) (UniProt P40227) | 1.46 (active)
22 | ATP1B1 (lysine site: K113) (UniProt P05026) | 1.86 (active)
23 | SEMA3C (lysine site: K731) (UniProt Q99985) | 0.505 (active)
24 | IGF1R (lysine site: K667) (UniProt P08069) | 1.28 (active)
25 | UniProt Q8WXI7 (lysine site: K13402) | 5.02 (inactive)
26 | LNPEP (lysine site: K626) (UniProt Q9UIQ6) | 0.72 (active)
27 | GANAB (lysine site: K48) (UniProt Q14697) | 3.47 (inactive)
28 | NECTIN3 (lysine site: K301) (UniProt Q9NQS3) | 1.83 (active)
29 | PLXNA3 (lysine site: K622) (UniProt P51805) | 1.94 (active)
30 | LRP8 (lysine site: K567) (UniProt Q14114) | 1.53 (active)
31 | LAMC1 (lysine site: K1039) (UniProt P11047) | 3.94 (inactive)
32 | THBS1 (lysine site: K430) (UniProt P07996) | 3.67 (inactive)
33 | ECE1 (lysine site: K747) (UniProt P42892) | 4.05 (inactive)
34 | FRAS1 (lysine site: K1628) (UniProt Q86XX4) | 3.34 (inactive)
35 | L1CAM (lysine site: K515) (UniProt P32004) | 1.77 (active)
36 | SPTAN1 (lysine site: K1543) (UniProt Q13813) | 1.58 (active)
37 | AXL (lysine site: K211) (UniProt P30530) | 2.55 (inactive)
38 | RBMX (lysine site: K163) (UniProt P38159) | 3.88 (inactive)
39 | RPS3A (lysine site: K152) (UniProt P61247) | 3.85 (inactive)
40 | CD109 (lysine site: K1018) (UniProt Q6YHK3) | 1.99 (active)
